Results from PubChem BioAssay (NCI).
This is part of a sample that, as a whole, favours compounds with a hit. Of some 83,000 tested, about 20% had one in any assay.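 Activity criterion: percent growth below 10, measured after cells in 96-well plates were exposed to a single compound concentration for 48 hours.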 Calls of active or inactive are those of the source.

Key:
Test in all cases: NCI-60 one-dose screen, 48 h (100 = growth as untreated, 0 = no growth, -100 = all killed)
SR leukemia = details: 10 µM unless noted
RPMI-8226 leukemia = details: 10 µM unless noted
OVCAR-8 ovarian = details: 10 µM unless noted
OVCAR-5 ovarian = details: 10 µM unless noted
OVCAR-4 ovarian = details: 10 µM unless noted
SK-OV-3 ovarian = details: 10 µM unless noted
IGROV1 ovarian = details: 10 µM unless noted
OVCAR-3 ovarian = details: 10 µM unless noted
HS 578T breast = details: 10 µM
T-47D breast = details: 10 µM unless noted
BT-549 breast = details: 10 µM unless noted
MDA-MB-435 melanoma = details: 10 µM unless noted
SW-620 colon = details: 10 µM unless noted
HCT-116 colon = details: 10 µM unless noted
HCC-2998 colon = details: 10 µM unless noted
KM12 colon = details: 10 µM unless noted
MCF7 breast = details: 10 µM unless noted
NCI/ADR-RES ovarian = details: 10 µM unless noted

Measured: growth

CC(=O)c1c(O)c(C)c(O)c2c1OC1=CC(=O)/C(=C(/C)N)C(=O)C12C (stereo not given)
inactive: SR leukemia 69% | RPMI-8226 leukemia 68.6% | OVCAR-8 ovarian 81.8% | OVCAR-5 ovarian 98.5% | OVCAR-4 ovarian 88.1% | SK-OV-3 ovarian 101% | IGROV1 ovarian 89.1% | OVCAR-3 ovarian 103% | HS 578T breast 91.5% | T-47D breast 74.9% | BT-549 breast 89.3% | MDA-MB-435 melanoma 103% | SW-620 colon 99.4% | HCT-116 colon 63.4% | HCC-2998 colon 103% | KM12 colon 88%

CCc1ccc(Nc2cc(C)c3ccc(O)cc3n2)cc1
inactive: SR leukemia 43.9% | RPMI-8226 leukemia 29.9% | OVCAR-8 ovarian 80% | OVCAR-5 ovarian 83.7% | OVCAR-4 ovarian 75.7% | SK-OV-3 ovarian 90.1% | IGROV1 ovarian 53.8% | OVCAR-3 ovarian 81% | HS 578T breast 87.6% | T-47D breast 55.3% | BT-549 breast 88.3% | MDA-MB-435 melanoma 28.5% | SW-620 colon 78.5% | MCF7 breast 63.9% | HCT-116 colon 56.8% | KM12 colon 53.9%

COc1ccc(NC(=O)C2c3ccccc3C(=O)N(CC(C)C)C2c2cccs2)cc1 (stereo not given)
inactive: SR leukemia 96.5% | RPMI-8226 leukemia 86.3% | OVCAR-8 ovarian 89.1% | OVCAR-5 ovarian 97% | OVCAR-4 ovarian 93.6% | SK-OV-3 ovarian 96.5% | IGROV1 ovarian 117% | OVCAR-3 ovarian 102% | HS 578T breast 92.2% | T-47D breast 102% | BT-549 breast 98.9% | MDA-MB-435 melanoma 103% | SW-620 colon 92% | MCF7 breast 82.3% | HCT-116 colon 93.3% | HCC-2998 colon 93.3% | KM12 colon 97.5%

CC(=O)N1N=C(c2ccc(C)cc2)CC1c1cn(-c2ccccc2)nc1-c1cccc(Nc2ccnc3cc(Cl)ccc23)c1 (stereo not given)
active: SR leukemia -4.15% | RPMI-8226 leukemia -11% | HCT-116 colon 6.87%
inactive: OVCAR-8 ovarian 46.4% | OVCAR-5 ovarian 133% | OVCAR-4 ovarian 120% | SK-OV-3 ovarian 114% | IGROV1 ovarian 48.9% | OVCAR-3 ovarian 84.7% | HS 578T breast 80.3% | T-47D breast 23.4% | BT-549 breast 87.3% | MDA-MB-435 melanoma 13.8% | SW-620 colon 27.2% | MCF7 breast 24.8% | HCC-2998 colon 102% | KM12 colon 72.5%

COc1cc(C2CC(c3ccc(Cl)cc3)=NN2C=O)ccc1OS(=O)(=O)c1ccc(C)cc1 (stereo not given)
inactive: SR leukemia 99.8% | RPMI-8226 leukemia 82.4% | OVCAR-8 ovarian 90.3% | OVCAR-5 ovarian 87.2% | OVCAR-4 ovarian 112% | SK-OV-3 ovarian 96.3% | IGROV1 ovarian 94.4% | OVCAR-3 ovarian 102% | HS 578T breast 86.8% | T-47D breast 77% | BT-549 breast 83.2% | MDA-MB-435 melanoma 90.2% | SW-620 colon 87.2% | MCF7 breast 78.9% | HCT-116 colon 81.1% | HCC-2998 colon 104% | KM12 colon 93.4%

CCCCCCCCCCCCCC[N+](C)(C)CCCCCCCCCCCCCC
inactive: SR leukemia 35.7% | RPMI-8226 leukemia 12.6% | OVCAR-8 ovarian 49.6% | OVCAR-5 ovarian 79.9% | OVCAR-4 ovarian 62% | SK-OV-3 ovarian 85.5% | OVCAR-3 ovarian 87.5% | NCI/ADR-RES ovarian 104% | T-47D breast 57.5% | BT-549 breast 92.3% | MDA-MB-435 melanoma 39.4% | SW-620 colon 76% | MCF7 breast 77.3% | HCT-116 colon 51.4% | HCC-2998 colon 62.1% | KM12 colon 76.2%
active: IGROV1 ovarian 9.59%

COc1ccc(C2CC(c3cccc(Nc4ccnc5cc(Cl)ccc45)c3)=NN2c2ccccc2)cc1 (stereo not given)
active: MDA-MB-435 melanoma -9.41%
inactive: SR leukemia 29.7% | RPMI-8226 leukemia 67.9% | OVCAR-8 ovarian 76.4% | OVCAR-5 ovarian 85.6% | OVCAR-4 ovarian 118% | SK-OV-3 ovarian 80.8% | IGROV1 ovarian 74.8% | OVCAR-3 ovarian 92.1% | HS 578T breast 78.3% | T-47D breast 50.8% | BT-549 breast 63% | SW-620 colon 36.8% | MCF7 breast 47.6% | HCT-116 colon 65.5% | HCC-2998 colon 54.1% | KM12 colon 27.1%

COC1CC(N)C2OC(c3ccccc3)OCC2O1 (stereo not given)
inactive: SR leukemia 98% | RPMI-8226 leukemia 92.8% | OVCAR-8 ovarian 98.4% | OVCAR-5 ovarian 94.4% | OVCAR-4 ovarian 97.5% | SK-OV-3 ovarian 115% | IGROV1 ovarian 110% | OVCAR-3 ovarian 111% | HS 578T breast 96.6% | T-47D breast 107% | BT-549 breast 106% | MDA-MB-435 melanoma 102% | SW-620 colon 99.6% | MCF7 breast 92.7% | HCT-116 colon 102% | HCC-2998 colon 102% | KM12 colon 103%

COc1ccc(C2CC(c3ccc(Nc4ccnc5cc(Cl)ccc45)cc3)=NN2c2ccccc2)cc1 (stereo not given)
inactive: SR leukemia 81% | RPMI-8226 leukemia 70.5% | OVCAR-8 ovarian 95.4% | OVCAR-5 ovarian 86.2% | OVCAR-4 ovarian 163% | SK-OV-3 ovarian 108% | IGROV1 ovarian 113% | OVCAR-3 ovarian 111% | HS 578T breast 105% | T-47D breast 92.9% | BT-549 breast 99.8% | MDA-MB-435 melanoma 80.3% | SW-620 colon 96.3% | MCF7 breast 81.9% | HCT-116 colon 72.4% | KM12 colon 94.2%

Nc1ccc(C(OC(=O)c2cc3ccccc3c(Cc3c(O)c(C(=O)OC(c4ccc(N)cc4)(c4ccc(N)cc4)c4ccc(N)cc4)cc4ccccc34)c2O)(c2ccc(N)cc2)c2ccc(N)cc2)cc1
inactive: SR leukemia 13.1% | OVCAR-8 ovarian 13.5% | OVCAR-5 ovarian 38.8% | SK-OV-3 ovarian 15.7% | IGROV1 ovarian 47.4% | NCI/ADR-RES ovarian 57.1% | T-47D breast 17.2% | SW-620 colon 15.9%
active: RPMI-8226 leukemia 2.08% | OVCAR-3 ovarian -14.3% | HS 578T breast -18.4% | BT-549 breast -4.24% | MDA-MB-435 melanoma 6.93% | MCF7 breast 9.51% | HCT-116 colon 8.88% | HCC-2998 colon 9.42% | KM12 colon 5.29%

C=CCOc1c(Br)cc(Br)cc1Br
inactive: SR leukemia 34.8% | RPMI-8226 leukemia 38.7% | OVCAR-8 ovarian 74.3% | OVCAR-5 ovarian 76.2% | OVCAR-4 ovarian 63.4% | SK-OV-3 ovarian 64.9% | IGROV1 ovarian 30% | HS 578T breast 42.2% | NCI/ADR-RES ovarian 63.7% | T-47D breast 65.1% | BT-549 breast 67.4% | MDA-MB-435 melanoma 27.2% | SW-620 colon 76.1% | MCF7 breast 40.5% | HCT-116 colon 54.5% | HCC-2998 colon 95.1% | KM12 colon 84.8%

Oc1ccc(Cl)cc1-c1cc(-c2ccccc2Cl)[nH]n1
active: MCF7 breast 9.57%
inactive: SR leukemia 41.9% | RPMI-8226 leukemia 42.3% | OVCAR-8 ovarian 71.1% | OVCAR-5 ovarian 87.9% | OVCAR-4 ovarian 13.3% | SK-OV-3 ovarian 76.9% | IGROV1 ovarian 34.2% | OVCAR-3 ovarian 21.2% | T-47D breast 11.1% | BT-549 breast 76.2% | MDA-MB-435 melanoma 48.1% | SW-620 colon 74.7% | HCT-116 colon 55.8% | HCC-2998 colon 31.1% | KM12 colon 19.7%

COc1cccc(NC(=O)c2c(-c3ccccc3)c(-c3ccccc3)n[nH]c2=O)c1
inactive: SR leukemia 88.3% | RPMI-8226 leukemia 86.1% | OVCAR-8 ovarian 103% | OVCAR-5 ovarian 97.8% | OVCAR-4 ovarian 86% | SK-OV-3 ovarian 99.5% | IGROV1 ovarian 105% | OVCAR-3 ovarian 107% | T-47D breast 87.5% | BT-549 breast 102% | MDA-MB-435 melanoma 98% | SW-620 colon 98.7% | MCF7 breast 95.9% | HCT-116 colon 94.9% | KM12 colon 103%

CC(C)(C)NC(=O)C(OC(=O)C1CCc2cc(F)ccc2O1)c1ccccc1Cl (stereo not given)
inactive: SR leukemia 98.4% | RPMI-8226 leukemia 99% | OVCAR-8 ovarian 98.3% | OVCAR-5 ovarian 96.6% | OVCAR-4 ovarian 94.9% | SK-OV-3 ovarian 102% | IGROV1 ovarian 92.8% | HS 578T breast 99.7% | NCI/ADR-RES ovarian 95.5% | T-47D breast 86.8% | BT-549 breast 107% | MDA-MB-435 melanoma 106% | SW-620 colon 99.7% | HCT-116 colon 93.9% | HCC-2998 colon 102%

CCOC(=O)NNc1cccc(Cl)c1
inactive: SR leukemia 102% | RPMI-8226 leukemia 98.8% | OVCAR-8 ovarian 106% | OVCAR-5 ovarian 88.3% | OVCAR-4 ovarian 106% | SK-OV-3 ovarian 105% | IGROV1 ovarian 94.9% | HS 578T breast 104% | NCI/ADR-RES ovarian 99.3% | T-47D breast 119% | MDA-MB-435 melanoma 107% | SW-620 colon 102% | MCF7 breast 105% | HCT-116 colon 111% | HCC-2998 colon 99.9% | KM12 colon 116%

CCc1ccc(-c2ccc(NC3CCCCCC3)nn2)cc1S(N)(=O)=O
inactive: SR leukemia 103% | RPMI-8226 leukemia 99.4% | OVCAR-8 ovarian 102% | OVCAR-5 ovarian 97.5% | OVCAR-4 ovarian 102% | SK-OV-3 ovarian 105% | IGROV1 ovarian 110% | OVCAR-3 ovarian 117% | T-47D breast 103% | BT-549 breast 103% | MDA-MB-435 melanoma 106% | SW-620 colon 98.8% | MCF7 breast 95.2% | HCT-116 colon 103% | HCC-2998 colon 102% | KM12 colon 110%

CC(=O)c1cccc(Nc2ncnc3ccc(NC(=O)c4ccco4)cc23)c1
inactive: SR leukemia 90.2% | RPMI-8226 leukemia 75% | OVCAR-8 ovarian 92.1% | OVCAR-5 ovarian 90.4% | OVCAR-4 ovarian 89% | SK-OV-3 ovarian 104% | IGROV1 ovarian 86.1% | HS 578T breast 102% | NCI/ADR-RES ovarian 92.7% | T-47D breast 77.1% | BT-549 breast 96.5% | MDA-MB-435 melanoma 83% | SW-620 colon 115% | MCF7 breast 80.9% | HCT-116 colon 91% | HCC-2998 colon 111%

COC(=O)c1cc(Cl)cc([N+](=O)[O-])c1O
inactive: SR leukemia 63.5% | RPMI-8226 leukemia 93.3% | OVCAR-8 ovarian 105% | OVCAR-5 ovarian 93.7% | OVCAR-4 ovarian 122% | SK-OV-3 ovarian 116% | OVCAR-3 ovarian 114% | HS 578T breast 107% | NCI/ADR-RES ovarian 114% | T-47D breast 101% | BT-549 breast 108% | MDA-MB-435 melanoma 99.3% | SW-620 colon 102% | MCF7 breast 113% | HCT-116 colon 101% | HCC-2998 colon 104% | KM12 colon 109%
